Structures are written as SMILES. Hit rate of the full screen: of about 320,000 compounds, about 9,100 (2.8%) were called active. About 3% were inconclusive and are not listed. The sample as a whole holds a higher share of actives than the screen did. A number with no mark means an inactive call. Calls come from the whole dose curve; as a rule, active = well fitted activation curve with a large enough effect; inconclusive = small, poorly fitted or top-dose-only effect; inactive = no such curve, though single readings can be large or run the other way.
Potency is the fitted concentration of half-maximal effect.

A short description of this experiment: qHTS Assay for Rab9 Promoter Activators. For activation, negative = inhibition: % of control where 0% means no effect. Note: nearly all actives have a fitted effect of over 60% in size. The conditions noted are these: Huh7 Rab9 promoter-luciferase reporter, luminescence, 24 h; series mostly up to 9.22 µM; activation, negative = inhibition: at the top concentration. The text has this: NIH Chemical Genomics Center [NCGC] NIH Molecular Libraries Probe Production centers Network [MLPCN] MLPCN Grant: MH089537-01 Assay Submitter (PI): Yiannis A. Ioannou NCGC Assay Overview: Niemann Pick Type C (NPC) is a rare neurodegenerative lipidosis that is characterized by lipid storage in the endosomal/lysosomal system. Treatment modalities for this devastating disease are currently non-existent due to the severe obstacles associated with accessing the central nervous system with proteins or genes (Ioannou, 2000). We have developed a new paradigm, termed "Orphan Receptor Bypass Therapy" (ORByT), to address these disorders. This paradigm posits the existence of endogenous "suppressor" proteins whose expression can dramatically improve LSD pathogenesis. The goal is the identification/discovery of small chemical compounds that can modulate the expression of these proteins and provide a new treatment modality for these devastating disorders. One such protein whose overexpression reverses aspects of the NPC phenotype is Rab9. We have developed and optimized a cell based luciferase reporter assay in 1536 well format for the identification of up-regulators of the Rab9 promoter.
The Rab9 promoter is cloned in front of the luciferase reporter gene, therefore […] promoter activation results in luciferase expression. Frozen stock of the Rab9 promoter transfected Huh7 cells were obtained from the laboratory of Dr. Yiannis Ioannou (The Mount Sinai School of Medicine, New York, NY). Cells were propagated and maintained at NCGC in medium containing RPMI-1640 supplemented with 10% FBS, 2mM L-glutamine, and 50ug/ml penicillin/streptomycin. Cells were harvested in and plated for assays in OP-MEM I reduced-serum medium supplemented with 10% FBS. The Amplite luciferase reporter gene assay kit was purchased from ABD Bioquest and prepared/stored according to manufacturers recommendations. qHTS Assay Setup: 1.Dispensed 5ul of Huh7 cells stably expressing Rab9-luciferase at a density of 1500 cells per well 1536-well plates. 2.Incubate cells at 37C, 5% CO2, and 95% humidity for 2 hours. 3.Transferred 23nl per well of compound in DMSO solution. 4.Incubated at 37C, 5% CO2, and 95% humidity for 24 hours. 5.Dispensed 3ul per well of Amplite reagent(ABD Bioquest) per well. 6.Incubate at ambient for 10 minutes. 7.Read using the luminescence protocol on the ViewLux plate reader (Perkin Elmer).
Consider `C=C1CCC(N(O)c2cc(C)on2)C(=C)CCC2C1CC2(C)C` (centres undefined), for which the “activation, negative = inhibition” value is -1.42%.
In the case of `COc1ccc(/C=N/OCC(=O)N(Cc2ccccc2)c2ccccc2C(=O)O)cc1`, the “activation, negative = inhibition” value was -2.72%.
Consider `O=c1oc(-c2ccco2)nc2sc3c(c12)CCCCC3`, for which the Potency is 3550 nM (active).
Consider `Cc1ccc(S(=O)(=O)N(C)CC(=O)NCC(c2ccc(F)cc2)N2CCOCC2)cc1` (centres undefined), for which the “activation, negative = inhibition” value is 0.398%.
Regarding `Cc1ccc(NC(=O)c2cc(-c3ccccc3O)n[nH]2)cc1C`, the Potency is 2820 nM (active).
For `COc1cc(OC)cc(-c2c(-c3cccs3)c3cc(-c4ccc(OC)nc4)ccc3n2C)c1`, the “activation, negative = inhibition” value is -5.18%.
For the compound `Nc1ccc2nn(-c3ccc(Cl)cc3)nc2c1`, the Potency is 224 nM (active).
For the compound `COc1ccc(CCNC(=O)COC(=O)c2cc(=O)c3ccccc3o2)cc1`, the “activation, negative = inhibition” value was 1.25%.
For the compound `Cc1ccc(-n2c(SCC(=O)N3CCC(C(=O)O)CC3)nc3ccccc3c2=O)cc1C`, the Potency is 2820 nM (active).
For the compound `O=C(Nc1ccc(NC(=O)c2cccs2)cn1)c1ccco1`, the Potency is 316 nM (active).
In the case of `CCOC(=O)c1ccc(NC(=O)CNC(=O)c2ccco2)cc1`, the “activation, negative = inhibition” value was -2.6%.
Consider `COc1ccc(-c2nn(-c3ccccc3)cc2/C=C\C(=O)Nc2ccc(C(=O)O)cc2)cc1`, for which the “activation, negative = inhibition” value was -2.58%.
With `Cc1ccc2sc(NNC(=O)c3ccc4c(c3)OCCO4)nc2c1C`, the “activation, negative = inhibition” value is -6.32%.
Consider `O=S(=O)(c1ccc(SCc2ccc(Br)cc2)nc1)N1CCOCC1`, for which the “activation, negative = inhibition” value was -2.87%.
As for `CCN(CC)C(=O)c1sc2nc(-c3ccccc3)ccc2c1N`, the Potency is 1780 nM (active).
For `Cc1cc(C)cc(OCC(=O)Nc2ccc(N3CCOCC3)cc2N2CCOCC2)c1`, the “activation, negative = inhibition” value was -3.26%.
With `Cn1c(SCC(=O)Nc2nccs2)nnc1-c1cccnc1`, the “activation, negative = inhibition” value is -2.59%.
As for `NC(=O)c1ccsc1NC(=O)c1ccco1`, the “activation, negative = inhibition” value was 3.95%.
Same read-out and setting: to `Cc1nc(Cl)cc(N/N=C/c2ccccc2)n1` belongs 21.6%.
The same measure, in the same setting: under `COc1ccccc1C(=O)NCCC(=O)N(C)Cc1cccnc1` stands -4.93%; under `CN1CCN(S(=O)(=O)c2cccc(C(=O)Nc3cccc(S(N)(=O)=O)c3)c2)CC1`, -8.11%; under `COc1ccc(NC(=O)CSc2nc3ccccc3c(=O)n2C)cc1`, -9.43%.
For `Cc1cccc(-n2ncc(Cl)c(Cl)c2=O)c1`, the “activation, negative = inhibition” value is -53.7%.
The same measure, in the same setting: under `CC(=O)Oc1ccc2c(c1)C(=O)c1ccccc1C2=O` stands 13.4%.
Turning to `CCC(C)N(C(=O)CSc1nnnn1-c1ccccc1OC)C1CCS(=O)(=O)C1` (centres undefined), the “activation, negative = inhibition” value is 4.43%.
The same measure, in the same setting: to `CC(C)CN(C(=O)CSc1ncnc2sccc12)C1CCS(=O)(=O)C1` (centres undefined) belongs -0.673%; to `COc1ccc(-c2csc3nc(-c4ccccc4F)oc(=O)c23)cc1OC`, -2.95%; to `CCN(CC(=O)NCc1cccs1)C(=O)/C=C/c1ccc(C)cc1`, 2.1%.
For the compound `O=C(CN1CCCCC1)NC(=O)Nc1ccccc1F`, the “activation, negative = inhibition” value is 22.7%.
`COc1ccc(C2Nc3ccccc3C(=O)N2c2ccc(F)cc2)cc1Cn1nnc2ccccc21` (centres undefined): the “activation, negative = inhibition” value is 16.4%.
As for `COc1cc(C(C)=O)ccc1OC(C)C(=O)Nc1ccc(S(=O)(=O)N2CCCC2)cc1` (centres undefined), the “activation, negative = inhibition” value is -8.76%.
In the case of `CC(C(=O)Nc1ccc(S(=O)(=O)N2CCCC2)cc1)N(C)Cc1ccc(F)cc1` (centres undefined), the “activation, negative = inhibition” value was -1.48%.
As to `Cc1occc1C(=O)Nc1nnc(C2CCCCC2)s1`, the Potency is 2820 nM (active).
For the compound `CN1CCN(S(=O)(=O)c2ccc(N3CCN(c4ccccc4O)CC3)c([N+](=O)[O-])c2)CC1`, the “activation, negative = inhibition” value is -3.77%.
In the case of `Cc1ccc(S(=O)(=O)N(C)C)cc1NC(=O)c1ccc(-n2cncn2)c([N+](=O)[O-])c1`, the “activation, negative = inhibition” value is -2.73%.
Consider `CCN(CC(=O)Nc1c(F)cccc1F)C(=O)c1ccc(-c2ccccc2)cc1`, for which the “activation, negative = inhibition” value was 6.76%.
As to `S=C(NNC(=S)NC1CC2C=CC1C2)NC1CC2C=CC1C2` (centres undefined), the “activation, negative = inhibition” value is 6.58%.
Turning to `C=CCN(CC=C)C(=O)CN1C(=O)c2ccccc2C1=O`, the “activation, negative = inhibition” value is 2.95%.
Take `O=[N+]([O-])c1cccc(/C=N/Nc2ncc(Br)cn2)c1`: the Potency is 2820 nM (active).
`CN(C)c1nnnn1-c1ccc(Cl)cc1`: the “activation, negative = inhibition” value is 2.01%.
In the case of `O=C(Nc1ccc(NC(=O)c2ccco2)c(Cl)c1)c1cccc([N+](=O)[O-])c1`, the “activation, negative = inhibition” value was 2.88%.
As for `CN(Cc1ccccc1)C(=O)c1ccc(COc2ccccc2)cc1`, the “activation, negative = inhibition” value is -1.02%.
As for `Cc1ccc(C(=O)NCC(c2cccs2)N(C)C)cc1S(=O)(=O)N1CCOCC1` (centres undefined), the “activation, negative = inhibition” value is -1.2%.
Still for that read-out and setting: to `Cc1ccccc1NC(=O)Cc1nc(COC(=O)c2cccnc2Cl)cs1` belongs 1.11%; to `CC(=O)Nc1ccc(S(=O)(=O)Nc2nc(-c3ccc(C(C)(C)C)cc3)cs2)cc1`, -2.13%; to `Cn1c2cc(B(O)O)sc2c2cnn(Cc3ccccc3F)c(=O)c21`, -3.22%.
As to `COc1ccc(NS(=O)(=O)c2cc(NC(=O)CC(=O)c3ccc([N+](=O)[O-])cc3)ccc2C)cc1`, the “activation, negative = inhibition” value was -2.92%.
In the case of `Cc1noc(C)c1CCC(=O)N1CCCC(CO)(Cc2ccccc2)C1` (centres undefined), the Potency is 3550 nM (active).
Consider `CCCNC(=O)CCc1c(C)nc2c(c(C)nn2-c2ccc(C)cc2)c1C`, for which the “activation, negative = inhibition” value is -3.89%.
Same read-out and setting: under `COC(=O)Cc1ccc(OCC(=O)NC2CCCC2)cc1` stands -2.32%; under `O=C(OCC(=O)N1CCc2ccccc21)C1CCCN1S(=O)(=O)c1ccc(Cl)cc1` (centres undefined), -5.54%.
Same read-out and setting: under `COc1ccc(C(=O)OCC(=O)c2cc(C)n(CC3CCCO3)c2C)cc1[N+](=O)[O-]` (centres undefined) stands -3.62%.
With `O=S(=O)([N-]c1nc2ccccc2nc1-[n+]1ccc(Cc2ccccc2)cc1)c1ccc(Br)s1`, the “activation, negative = inhibition” value is -2.42%.
Consider `COc1ccc(-c2noc(CCCC(=O)NC3CCCC3)n2)cc1OC`, for which the “activation, negative = inhibition” value was -5.38%.
Take `COc1ccc(-c2noc(CSc3ccc(C)cc3)n2)cc1`: the “activation, negative = inhibition” value is -4.26%.
Consider `CC(OC(=O)CN1C(=O)c2ccccc2C1=O)C(=O)c1ccccc1` (centres undefined), for which the “activation, negative = inhibition” value is -0.0549%.
For the compound `Cn1ccnc1SCC(=O)Nc1ccc2c(c1)OCCO2`, the Potency is 2510 nM (active).
In the case of `CN(c1ccccc1)S(=O)(=O)c1ccc(Cl)c(C(=O)NCCc2c[nH]c3ccccc23)c1`, the “activation, negative = inhibition” value was -1.2%.
Take `O=C(NCCc1cccc(F)c1)C1CCCN(c2nc3ccccc3s2)C1` (centres undefined): the “activation, negative = inhibition” value is 11.3%.
Still for that read-out and setting: under `COc1ccc(C(=O)CSc2nc(C)cc(C)n2)cc1[N+](=O)[O-]` stands -0.448%.
With `CC(C)(C)C(=O)Nc1ccc(-c2cn3cccnc3n2)cc1`, the Potency was 3980 nM (active).
Consider `Nc1ccc(-c2sc(N)nc2-c2ccccc2)cc1`, for which the “activation, negative = inhibition” value was -1.5%.
On the same count and under the same terms, to `O=C(Nc1ccccc1-c1nc2ccccc2[nH]c1=O)c1cccs1` belongs 1.89%.
`CCOC(=O)c1sc(NC(=O)C2CSC3(C)CCC(=O)N23)nc1C` (centres undefined): the “activation, negative = inhibition” value is -6.76%.
On to `O=C(CCS(=O)(=O)Cc1ccccc1)Nc1ccc2c(c1)OCCO2`, for which the “activation, negative = inhibition” value was -1.29%.
`O=C(Nc1cccc(Cl)c1N1CCOCC1)c1ccc2c(c1)OCCO2`: the “activation, negative = inhibition” value is -2.62%.
Take `COc1ccc(/C=C2\SC(=O)N(CCC(=O)NC3CCS(=O)(=O)C3)C2=O)cc1` (centres undefined): the Potency is 2510 nM (active).
Regarding `O=C(NCCC1=CCCCC1)c1ccc(-n2cncn2)cc1`, the Potency was 3160 nM (active).
Consider `COc1cccc2cc(C(N)=O)/c(=N\NC(=O)c3ccccc3)oc12`, for which the Potency was 3550 nM (active).
